# PubChem BioAssay
# The source made the active and inactive calls.
# Legend:
# [1] = small molecules captured by biotinylated probe aFSTL3 – biochemical, small-molecule microarray, fluorescence 635/667, stem cell growth factor project, primary screen (AID 1064); conditions: higher = more signal;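 also: measures binding of the biotinylated anti-FSTL3 antibody to printed compounds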
# [2] = binders from COS7 lysate, DM2A8 probe, primary screen, torsin A project, cell lysate, small-molecule microarray, fluorescence 635/667 (AID 1065); conditions: higher = more signal, COS7 lysate expressing mutant human TOR1A
# [3] = small molecules captured by biotinylated probe aFGF2 – biochemical, small-molecule microarray, fluorescence 635/667, stem cell growth factor project, primary screen (AID 1067); conditions: higher = more signal;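 also: measures binding of biotinylated aFGF2 protein to printed compounds on slides; z-score merges feature fluorescence and signal-to-noise across triplicate slides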
# [4] = small molecules captured by biotinylated probe aFGF10 – biochemical, small-molecule microarray, fluorescence 635/667, stem cell growth factor project, primary screen (AID 1071); conditions: higher = more signal;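 also: score merges 667 nm spot intensity and signal to noise from triplicate slides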
# [5] = biological target: Neurogenic locus notch homolog protein 2 (Homo sapiens) (UniProt Q04721); assay: small molecules binding Notch2 protein – biochemical, small-molecule microarray, 635 nm fluorescence, stem cell growth factors, primary screen (AID 1073); conditions: higher = more signal
# Chain of Neurogenic locus notch homolog protein 2 (Homo sapiens) (Q04721 whole entry, looked up, canonical isoform): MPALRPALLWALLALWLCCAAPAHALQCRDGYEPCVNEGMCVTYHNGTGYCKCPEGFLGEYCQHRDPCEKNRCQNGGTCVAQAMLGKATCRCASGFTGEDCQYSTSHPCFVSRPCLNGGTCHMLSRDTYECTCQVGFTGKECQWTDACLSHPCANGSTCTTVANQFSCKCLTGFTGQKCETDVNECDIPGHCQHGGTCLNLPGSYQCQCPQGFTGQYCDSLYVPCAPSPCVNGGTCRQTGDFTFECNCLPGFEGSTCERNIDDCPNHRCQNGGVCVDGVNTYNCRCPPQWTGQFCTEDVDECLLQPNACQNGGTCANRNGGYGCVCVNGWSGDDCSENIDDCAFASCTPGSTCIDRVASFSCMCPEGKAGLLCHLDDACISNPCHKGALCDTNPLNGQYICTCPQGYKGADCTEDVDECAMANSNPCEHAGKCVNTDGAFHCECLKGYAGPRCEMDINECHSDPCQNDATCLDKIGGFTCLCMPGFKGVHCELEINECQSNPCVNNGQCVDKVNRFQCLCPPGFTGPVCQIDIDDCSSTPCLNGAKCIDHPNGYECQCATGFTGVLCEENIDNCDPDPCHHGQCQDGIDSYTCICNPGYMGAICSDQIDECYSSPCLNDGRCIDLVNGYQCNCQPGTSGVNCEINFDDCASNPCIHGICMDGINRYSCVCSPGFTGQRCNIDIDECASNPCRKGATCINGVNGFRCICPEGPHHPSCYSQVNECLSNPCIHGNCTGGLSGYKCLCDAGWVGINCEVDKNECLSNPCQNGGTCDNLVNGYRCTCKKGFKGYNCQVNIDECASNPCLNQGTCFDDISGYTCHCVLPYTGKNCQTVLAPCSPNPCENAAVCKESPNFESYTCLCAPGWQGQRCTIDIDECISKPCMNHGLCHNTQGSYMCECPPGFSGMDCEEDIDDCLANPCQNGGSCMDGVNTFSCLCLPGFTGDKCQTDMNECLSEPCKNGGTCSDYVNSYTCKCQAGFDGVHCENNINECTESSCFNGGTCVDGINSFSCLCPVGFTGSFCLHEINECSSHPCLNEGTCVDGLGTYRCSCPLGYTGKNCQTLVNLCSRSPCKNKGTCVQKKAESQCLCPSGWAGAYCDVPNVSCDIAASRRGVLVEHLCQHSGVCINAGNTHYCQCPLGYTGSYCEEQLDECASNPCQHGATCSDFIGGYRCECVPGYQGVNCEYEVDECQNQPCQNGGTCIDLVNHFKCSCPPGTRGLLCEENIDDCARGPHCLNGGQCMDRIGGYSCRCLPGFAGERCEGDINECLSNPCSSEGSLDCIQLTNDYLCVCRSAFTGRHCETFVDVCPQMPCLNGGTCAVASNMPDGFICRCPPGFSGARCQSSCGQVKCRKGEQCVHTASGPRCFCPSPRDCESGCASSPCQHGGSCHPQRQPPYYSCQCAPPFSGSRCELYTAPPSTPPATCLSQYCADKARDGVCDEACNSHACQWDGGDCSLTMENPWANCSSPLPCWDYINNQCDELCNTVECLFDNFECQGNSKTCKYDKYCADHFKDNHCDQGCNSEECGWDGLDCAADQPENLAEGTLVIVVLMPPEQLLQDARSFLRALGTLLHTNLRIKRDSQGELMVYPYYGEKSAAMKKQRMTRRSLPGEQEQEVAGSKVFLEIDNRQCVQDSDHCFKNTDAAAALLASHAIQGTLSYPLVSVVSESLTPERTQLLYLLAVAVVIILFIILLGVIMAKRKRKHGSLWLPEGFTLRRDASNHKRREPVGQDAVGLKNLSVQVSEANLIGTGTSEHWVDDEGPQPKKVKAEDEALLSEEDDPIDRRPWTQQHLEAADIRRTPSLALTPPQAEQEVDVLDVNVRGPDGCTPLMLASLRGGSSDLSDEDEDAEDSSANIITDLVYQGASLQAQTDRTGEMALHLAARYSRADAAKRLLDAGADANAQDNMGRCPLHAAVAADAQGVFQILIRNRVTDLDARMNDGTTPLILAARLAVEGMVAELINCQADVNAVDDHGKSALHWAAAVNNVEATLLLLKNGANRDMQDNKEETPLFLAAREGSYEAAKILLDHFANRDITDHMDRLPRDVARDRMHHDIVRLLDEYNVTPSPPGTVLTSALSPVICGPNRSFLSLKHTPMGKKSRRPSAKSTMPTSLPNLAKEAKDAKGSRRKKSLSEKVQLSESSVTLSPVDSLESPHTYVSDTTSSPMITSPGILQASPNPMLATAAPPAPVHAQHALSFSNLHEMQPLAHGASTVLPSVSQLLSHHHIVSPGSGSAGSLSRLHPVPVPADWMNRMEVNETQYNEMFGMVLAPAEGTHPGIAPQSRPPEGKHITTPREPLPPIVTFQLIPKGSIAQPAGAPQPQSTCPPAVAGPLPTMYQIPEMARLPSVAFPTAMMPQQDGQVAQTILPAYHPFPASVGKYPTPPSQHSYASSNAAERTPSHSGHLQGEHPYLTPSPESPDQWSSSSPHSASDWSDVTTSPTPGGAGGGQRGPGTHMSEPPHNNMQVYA
# [6] = biological target: Pro-neuregulin-1, membrane-bound isoform (Homo sapiens) (UniProt Q02297); assay: small molecules binding neuregulin-1 protein – biochemical, small-molecule microarray, fluorescence 635/667, psychiatric disease protein project, primary screen (AID 1075); conditions: NRG1 binding, 635 nm fluorescence, higher = more signal;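 also: score combines 667 nm spot fluorescence with signal to noise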
# Chain of Pro-neuregulin-1, membrane-bound isoform (Homo sapiens) (Q02297 whole entry, looked up, the tested form may be a part, canonical isoform): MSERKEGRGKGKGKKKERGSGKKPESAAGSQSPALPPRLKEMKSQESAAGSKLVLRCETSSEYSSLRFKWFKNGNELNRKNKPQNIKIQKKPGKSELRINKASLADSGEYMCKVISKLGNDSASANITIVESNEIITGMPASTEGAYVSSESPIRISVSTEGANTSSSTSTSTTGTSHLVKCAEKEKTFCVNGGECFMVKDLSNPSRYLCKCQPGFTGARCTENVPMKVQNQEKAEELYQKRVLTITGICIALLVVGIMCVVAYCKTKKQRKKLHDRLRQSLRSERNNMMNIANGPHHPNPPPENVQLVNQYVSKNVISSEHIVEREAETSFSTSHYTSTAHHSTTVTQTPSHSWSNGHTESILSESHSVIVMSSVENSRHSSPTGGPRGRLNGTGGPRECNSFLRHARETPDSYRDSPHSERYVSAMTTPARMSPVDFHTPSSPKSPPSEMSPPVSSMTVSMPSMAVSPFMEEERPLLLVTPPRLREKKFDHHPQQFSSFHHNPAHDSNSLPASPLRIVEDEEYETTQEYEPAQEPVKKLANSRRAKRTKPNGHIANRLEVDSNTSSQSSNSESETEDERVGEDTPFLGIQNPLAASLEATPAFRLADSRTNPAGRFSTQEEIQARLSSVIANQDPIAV
# [7] = tested on: Neuregulin-1 EGF-like domain; assay: small molecules binding NRG1 EGF domain – biochemical, small-molecule microarray, 635 nm fluorescence, primary screen (AID 1081); conditions: higher = more signal;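 also: binding of the protein to compounds printed on small-molecule microarray slides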
# [8] = FRG1 expression reporter modulators in myotubes – cell-based, C2C12 myotubes, firefly/Renilla luciferase, luminescence, FRG1 inhibition for FSHD, primary screen (AID 1084); conditions: FRG1 promoter luciferase, higher = more signal, called active from +8 up or from −8 down
# [9] = small molecules captured by biotinylated probe aFST – biochemical, small-molecule microarray, fluorescence 635/667, stem cell growth factor project, primary screen (AID 1086); conditions: higher = more signal;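 also: score merges 667 nm fluorescence with signal-to-noise of each printed compound spot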
# [10] = binders of probe aHhip on microarray, primary screen, stem cell growth factor project, biochemical, small-molecule microarray, fluorescence 635/667 (AID 1087); conditions: higher = more signal;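 also: score merges spot fluorescence at 667nm with spot signal to noise ratio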
# [11] = tested on: PRMT1 (protein arginine N-methyltransferase 1); assay: small molecules binding arginine methyltransferase PRMT1 – biochemical, small-molecule microarray, 635 nm fluorescence, primary screen (AID 1088); conditions: higher = more signal;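 also: binding of Prmt1 protein to compounds spotted on small-molecule microarray slides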
# [12] = growth effects on S. cerevisiae YJM789 – YJM789 clinical isolate, OD600, 24 h, basal, primary screen (AID 1089); conditions: higher = more signal, called active from +8 up or from −8 down;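 also: growth of clinical yeast isolate S. cerevisiae YJM 789 seeded 1000 cells per well; test concentration not given here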
# [13] = S. pombe growth modifiers, basal conditions – strain 972, OD600, 24 h, no modulator, primary screen (AID 1090);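 also: basal condition with compound alone and no growth modifier present; test concentration not given here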; conditions: S. pombe 972 growth, higher = more signal, called active from +8 up or from −8 down
# [14] = budding yeast growth modifiers under rapamycin – strain BY4716, OD600, 96 h, primary screen (AID 1091); also: test concentration not given here; conditions: S. cerevisiae BY4716 + rapamycin, higher = more signal, called active from +8 up or from −8 down
# [15] = biological target: Torsin-1A-interacting protein 2 (Homo sapiens) (UniProt Q8NFQ8); assay: small molecules binding lysate-expressed LULL1 – cell lysate, human LULL1 lysate, 635/667 nm fluorescence, primary screen (AID 1092); conditions: small-molecule microarray, hLULL1 lysate binding, 635 nm fluorescence; higher = more signal;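 also: probe is lysate of COS7 cells overexpressing human LULL1; score merges per-feature 667 nm fluorescence with signal-to-noise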
# Chain of Torsin-1A-interacting protein 2 (Homo sapiens) (Q8NFQ8 whole entry, looked up): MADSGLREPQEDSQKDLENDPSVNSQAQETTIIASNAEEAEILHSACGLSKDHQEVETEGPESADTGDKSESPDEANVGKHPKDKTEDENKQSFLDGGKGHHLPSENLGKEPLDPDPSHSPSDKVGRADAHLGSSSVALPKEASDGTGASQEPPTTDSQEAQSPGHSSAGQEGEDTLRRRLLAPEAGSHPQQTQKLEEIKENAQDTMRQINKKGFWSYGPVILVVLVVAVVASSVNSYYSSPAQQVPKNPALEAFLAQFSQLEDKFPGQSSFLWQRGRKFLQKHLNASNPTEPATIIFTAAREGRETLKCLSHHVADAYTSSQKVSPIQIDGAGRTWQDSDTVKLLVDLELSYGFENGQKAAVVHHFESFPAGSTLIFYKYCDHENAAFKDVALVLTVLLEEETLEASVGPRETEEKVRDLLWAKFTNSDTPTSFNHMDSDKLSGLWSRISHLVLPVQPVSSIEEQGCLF
# [16] = optical density change of DRC41 E. coli – strain DRC41, OD650, 24 h, E. coli filamentation project, primary screen (AID 1093);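 also: MC1000 strain lacking acrAB efflux and sulA so SOS filamentation is blocked; test concentration not given here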; conditions: E. coli DRC41 growth, higher = more signal, called active from +8 up or from −8 down
# [17] = probe aLefty2 binding to arrayed compounds – biochemical, biotinylated probe, 635/667 nm fluorescence, primary screen (AID 1094); conditions: small-molecule microarray, higher = more signal;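 also: score merges spot fluorescence near 667 nm with spot signal-to-noise ratio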
# [18] = tested on: Noggin (protein binding on small-molecule microarray); assay: small molecules binding Noggin protein – biochemical, 635/667 nm fluorescence, primary screen (AID 1095); conditions: 635 nm fluorescence, higher = more signal;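 also: score merges 667 nm feature fluorescence with signal to noise over triplicate slides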
# [19] = biological target: Neurogenic locus notch homolog protein 3 (Homo sapiens) (UniProt Q9UM47); assay: small molecules binding NOTCH3 protein – biochemical, 635/667 nm fluorescence, primary screen (AID 1096); conditions: small-molecule microarray, 635 nm fluorescence, higher = more signal
# [20] = probe aEGFR binding to arrayed compounds – biochemical, biotinylated probe, 635/667 nm fluorescence, primary screen (AID 1097); conditions: small-molecule microarray, higher = more signal;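 also: probe is a biotinylated anti-EGFR antibody binding compounds printed on slides; score combines fluorescence near 667 nm and signal to noise of each spot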
Compound,composite z-score [1],composite z-score [2],composite z-score [3],composite z-score [4],composite z-score [5],composite z-score [6],composite z-score [7],z-score [8],composite z-score [9],composite z-score [10],composite z-score [11],z-score [12],z-score [13],z-score [14],composite z-score [15],z-score [16],composite z-score [17],composite z-score [18],composite z-score [19],composite z-score [20]
Cc1ccc(S[C@]2(C(=O)NC3CC3)CC(=O)N(Cc3ccccc3)[C@@H]2c2ccc(CO)cc2)cc1,0.462,-1.21,-0.118,-0.0824,-0.764,-0.419,0.0059,-1.17 (inactive),0.135,-0.247,0.0655,-0.592 (inactive),-0.852 (inactive),-0.168 (inactive),2.08,-0.445 (inactive),0.0704,-0.347,-0.462,-0.0778
CC(C)OC(=O)CC(=O)CC(O)c1ccc(C#N)cc1 (stereo not given),0.401,0.435,0.0798,0.356,1.29,0.366,0.552,-0.711 (inactive),0.712,0.0722,0.269,-2.05 (inactive),0.331 (inactive),-0.602 (inactive),1.85,0.0935 (inactive),0.403,-0.263,0.14,0.0541
C[C@]1(C(=O)NCc2ccccc2)c2ccccc2C(=O)N(Cc2cc(F)cc(C(F)(F)F)c2)[C@H]1c1ccc(CO)cc1,0.46,-0.512,-0.0894,-0.0459,-0.706,-0.353,1.26,-3.12 (inactive),-0.344,-0.0994,0.113,0.328 (inactive),-0.325 (inactive),-0.0212 (inactive),2.68,0.808 (inactive),-0.0508,-1.67,-1.37,-0.253
CC(C)(C)OC(=O)CC[C@@]1(C(=O)NCCN2CCOCC2)N=C(c2ccc(OCCCO)cc2)O[C@@H]1c1ccccc1,1.11,1.4,0.0189,0.262,1.28,1.75,1.2,0.951 (inactive),0.972,0.167,1.57,-0.444 (inactive),0.0418 (inactive),-0.552 (inactive),3.1,1.03 (inactive),0.37,0.755,0.807,0.285
CO[C@H]1O[C@H](CO)[C@@H](OC(=O)Nc2ccc(Oc3ccccc3)cc2)[C@H](OC(=O)Nc2ccccc2)[C@H]1OC(=O)Nc1ccccc1,0.096,0.95,0.0732,1.16,1.48,1.3,1.39,0.119 (inactive),0.446,-0.0346,1.55,1.48 (inactive),0.613 (inactive),-1.75 (inactive),3.26,0.939 (inactive),0.286,0.7,1.13,0.13
COc1cc2c(cc1O)C(C)N(Cc1cccc(OC(F)(F)F)c1)CC2 (stereo not given),0.067,-0.142,0.139,0.953,1.23,2.13,1.47,0.734 (inactive),0.226,-0.205,1.42,-0.167 (inactive),-2.4 (inactive),-1.09 (inactive),3.02,-1.26 (inactive),-0.0719,0.205,0.76,-0.0697
[N-]=[N+]=NCc1ccccc1[C@H]1OC(c2ccc(OCCCO)cc2)=N[C@@]1(CCS(=O)(=O)c1ccccc1)C(=O)N1CCOCC1,0.476,0.525,0.221,1.03,1.63,2.18,1.16,0.51 (inactive),1.86,-0.0391,1.27,0.0373 (inactive),0.553 (inactive),2.23 (inactive),3.65,0.151 (inactive),0.663,0.346,1.1,0.302
CCOc1cc(C(O)C2C=CC3C(=O)N(c4ccccc4)C(=O)C3N2Nc2ccc([N+](=O)[O-])cc2)ccc1O (stereo not given),-0.549,0.23,0.0139,0.516,0.796,0.946,0.943,-0.374 (inactive),0.311,-0.271,1.07,-0.441 (inactive),0.442 (inactive),-0.364 (inactive),3.37,-0.961 (inactive),-0.0534,0.0883,0.782,-0.067
COc1cccc(C(=O)O[C@H]2CC[C@]3(C)C4=C(CCC3C2(C)C)[C@]2(C)CC[C@H]([C@H](C)CCCC(C)C)[C@@]2(C)CC4)c1 (stereo not given in full),-0.526,0.0024,-0.0425,0.366,-0.87,0.103,0.181,-1.06 (inactive),0.169,0.0722,-0.0398,-1.73 (inactive),-1.08 (inactive),-0.166 (inactive),0.385,2.43 (inactive),-0.082,0.383,0.618,-0.0158
CCOC(=O)C1=CCC(c2ccc(C#N)cc2)N(S(=O)(=O)c2ccc(C)cc2)C1 (stereo not given),0.657,0.359,0.165,0.446,1.67,1.32,1.27,-3.85 (inactive),1.27,0.11,1.11,-0.0764 (inactive),0.0767 (inactive),2.91 (inactive),2.64,0.394 (inactive),0.276,-0.184,1.09,-0.0297
